From PubChem BioAssay
A selection: hits, their analogues and other compounds. The true share with any hit is near 14%.
CHX counter: Cycloheximide Counterscreen for Small Molecule Inhibitors of Shiga Toxin; cell reporter, cycloheximide protein synthesis inhibition counterscreen; max response, %; 12% of 300,000 active; in the data active = max response mostly above about 13%, no sharp cut-off; inactive = mostly below about 14%; note: read at 38.3 µM for the half of the compounds with a filed dose; 0% is about no effect
LmPK inh: qHTS Assay for Inhibitors of Leishmania Mexicana Pyruvate Kinase (LmPK). AID 1721, 2009. Potency, µM (highest dose often 57.5 µM), without a hit: top-dose activity change, negative = inhibition, actives largely listed as inhibitors. purified LmPK, Kinase-Glo ATP luminescence, 1 h. 0.37% of 290,000 active. Q27686; note: potency is the fitted concentration of half-maximal effect; % is set by controls: 0 for no effect and ±100 for the full control effect
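ATP generated from ADP (0.1 mM) and PEP (0.5 mM) by 0.1 nM LmPK over 1 h at room temperature (pH 7.2 imidazole buffer) was detected by coupled luciferase luminescence. Values were normalized to uninhibited and no-enzyme wells.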
Giardia FBPA inh: qHTS Assay for Inhibitors of Fructose-1,6-bisphosphate Aldolase from Giardia Lamblia | purified Giardia FBPA | Potency, µM (series often up to 59.6 µM), for inactives: at the top dose activity, negative = inhibition, actives largely listed as inhibitors | 0.71% of 290,000 active | AID 2451, 2010; note: potency is the fitted concentration of half-maximal effect; % is set by controls: 0 for no effect and ±100 for the full control effect; nearly all actives have a fitted effect of over 55% in size
Target sequence (A8B2U2 whole entry, looked up): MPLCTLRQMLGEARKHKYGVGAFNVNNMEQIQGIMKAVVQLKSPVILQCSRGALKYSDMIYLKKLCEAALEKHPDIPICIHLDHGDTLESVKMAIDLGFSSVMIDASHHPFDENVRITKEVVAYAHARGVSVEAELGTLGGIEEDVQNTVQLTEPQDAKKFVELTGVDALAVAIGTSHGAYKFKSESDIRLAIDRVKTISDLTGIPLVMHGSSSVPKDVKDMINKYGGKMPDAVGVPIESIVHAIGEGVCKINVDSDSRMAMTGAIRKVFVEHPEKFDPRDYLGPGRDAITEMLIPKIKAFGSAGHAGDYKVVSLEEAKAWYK
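Giardia FBPA (40 nM reagent) was preincubated 10 min at RT with compound (up to 57.5 uM final), then substrate plus GAPDH/TPI/NAD/arsenate coupling system with diaphorase/resazurin was added; resorufin fluorescence (525/598 nm) was read after 20 min.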
Shiga toxin inh: A qHTS for Small Molecule Inhibitors of Shiga Toxin | Vero cells, Shiga toxin protein synthesis inhibition reporter | inhibition, % at 38.7 µM | 9.2% of 290,000 active | AID 2315, 2010; in the data active = inhibition mostly above about 28%, no sharp cut-off; inactive = mostly below about 43%; note: 0% is about no effect
NS1 inh: qHTS Assay for Inhibitors of Influenza NS1 Protein Function | AID 2326, 2010 | Potency, µM (titrated, usually from 46.1 µM), for the others: at the highest dose activity, positive = more growth | 0.4% of 270,000 active; calls by dose curve; note: potency is the fitted concentration of half-maximal effect; actives are rising curves; nearly all actives have a fitted effect of over 50% in size
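OD600 was taken as the measure of yeast growth restored by compound in an NS1-expressing S. cerevisiae strain. Cells had been washed out of glucose medium and diluted 1:100 into galactose -URA medium, pH 6.0.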
* = called active by the depositor; [ ] = dose if it differs, or a comment. Unless noted, calls come from the whole dose curve; as a rule, active = well fitted curve in the direction sought with a large enough effect; inconclusive = small, poorly fitted or top-dose-only effect, or another doubt; inactive = no such curve, though single readings can be large; an effect the other way counts as inactive or inconclusive.

For COc1ccc(/C=C2\N=C(c3ccccc3Cl)NC2=O)cc1 the results were CHX counter 34*, LmPK inh 0%, Giardia FBPA inh -5%, Shiga toxin inh 48 and NS1 inh 11%.
O=Cc1ccc(O)c(O)c1 was read as CHX counter -4, LmPK inh 8%, Giardia FBPA inh inconclusive, Shiga toxin inh -15 and NS1 inh -5%.
`O=C(NC1CCCC1)C1CCCN(S(=O)(=O)c2ccc(F)cc2)C1` (stereo unspecified) gave CHX counter -4, LmPK inh -5%, Giardia FBPA inh 0%, Shiga toxin inh 4 and NS1 inh 3%.
`O=C(Nc1nnc2n1CCS2)c1ccc(Br)o1` gave CHX counter 1, LmPK inh 2%, Giardia FBPA inh 18%, Shiga toxin inh -9 and NS1 inh 14%.
CCn1cc(/C=C/C(=O)Nc2ccc(C)cc2Br)cn1 was read as CHX counter 29*, LmPK inh 2%, Giardia FBPA inh -1%, Shiga toxin inh active and NS1 inh -18%.
`O=C(O)c1cccc(COc2ccc(CO)cc2Cl)c1` gave CHX counter 6, LmPK inh inconclusive, Giardia FBPA inh 22%, Shiga toxin inh -5 and NS1 inh 0%.
Screening O=C(c1cc(-c2ccccc2)nc2ccccc12)N1CCCC1 returned CHX counter -6, LmPK inh -8%, Giardia FBPA inh 16%, Shiga toxin inh 1 and NS1 inh 5%.
Screening CCOC(=O)C1=C(C)OC(N)=C(C#N)C1c1ccsc1 (stereo unspecified) returned CHX counter -3, LmPK inh 1%, Giardia FBPA inh inconclusive, Shiga toxin inh 61 and NS1 inh 2%.
Screening C[C@@H]1COC(=O)O1 returned CHX counter -1, Giardia FBPA inh 0% and Shiga toxin inh 5.
`CC(C)OCCOc1ccc2oc(-c3ccco3)cc(=O)c2c1` gave CHX counter 19*, LmPK inh -10%, Giardia FBPA inh 0%, Shiga toxin inh 27 and NS1 inh -23%.
`COc1cccc2cc(C(=O)Nc3ccccc3C)/c(=N/O)oc12` gave CHX counter 28*, LmPK inh -2%, Giardia FBPA inh -7%, Shiga toxin inh 89* and NS1 inh -3%.
Screening CCOc1ccc2nc(SCC(=O)c3cccs3)sc2c1 returned CHX counter 42*, LmPK inh -1%, Giardia FBPA inh -16%, Shiga toxin inh 139* and NS1 inh 15%.
Screening Cc1ccc(-n2ncc3c(NCc4ccccn4)ncnc32)c(C)c1 returned CHX counter 10, LmPK inh -5%, Giardia FBPA inh -24%, Shiga toxin inh 11 and NS1 inh -10%.
`COc1ncc2nc(-c3ccccc3)c(=O)n(CCc3ccccc3)c2n1` gave Giardia FBPA inh -3%.
CCN(CC)c1ccc(NC(=O)c2ccco2)cc1 was read as CHX counter 23*, LmPK inh 1%, Giardia FBPA inh -6%, Shiga toxin inh 66* and NS1 inh -14%.
Screening CC1(CCc2ccccc2)NC(=S)N(c2ccc(Cl)cc2)N1 (stereo unspecified) returned CHX counter 36*, LmPK inh 2%, Giardia FBPA inh -18%, Shiga toxin inh 59* and NS1 inh -10%.
For Cc1ccc(/C=C/C(=O)OCC(=O)Nc2cccc(S(=O)(=O)N(C)C)c2)o1 the results were CHX counter 14*, LmPK inh 1%, Giardia FBPA inh 1%, Shiga toxin inh 17 and NS1 inh -13%.
`Nc1nc(-c2ccccc2)nc2sc3c(c12)CCCC3` gave CHX counter 53*, LmPK inh -3%, Giardia FBPA inh -12%, Shiga toxin inh 124* and NS1 inh -5%.
COc1ccccc1C(=O)Nc1ccc(C(=O)O)cc1 was read as CHX counter -3, LmPK inh -4%, Giardia FBPA inh 7%, Shiga toxin inh -7 and NS1 inh -7%.
`CC(=O)C1=C(C)NC(SCC(=O)c2ccc(Cl)cc2)=C(C#N)C1CC(C)C` (stereo unspecified) gave CHX counter -2, LmPK inh -1%, Giardia FBPA inh -27%, Shiga toxin inh -7 and NS1 inh -49%.
For Cc1nnc(N/N=C/c2ccccc2F)n1N the results were CHX counter 11, LmPK inh 2%, Giardia FBPA inh inconclusive, Shiga toxin inh -6 and NS1 inh -32%.
Oc1ccc(/C=N/Nc2ccc(Cl)nn2)cc1O was read as CHX counter 39*, LmPK inh -6%, Giardia FBPA inh inconclusive, Shiga toxin inh 36 and NS1 inh 8%.
For CN(Cc1cccnc1)Cc1cn[nH]c1-c1ccc(-c2ccccc2)cc1 the results were CHX counter 6.6*, LmPK inh 2%, Giardia FBPA inh 6%, Shiga toxin inh 27 and NS1 inh 2%.
Cc1cccc(OCCNc2ccc([N+](=O)[O-])cn2)c1 was read as CHX counter 6, LmPK inh 1%, Giardia FBPA inh 1% and Shiga toxin inh 16.
NC1=NC(=Nc2ccc(Cl)cc2)c2ccccc21 was read as CHX counter 47*, LmPK inh -2%, Giardia FBPA inh -14%, Shiga toxin inh 27 and NS1 inh -16%.
Screening COC(=O)c1cnc(NNC(=O)c2ccc([N+](=O)[O-])cc2)nc1C(F)(F)F returned CHX counter 10, LmPK inh -2%, Giardia FBPA inh -11%, Shiga toxin inh -9 and NS1 inh 4%.
Screening COc1cccc(/C=C/C(=O)OCC(=O)Nc2cccc(S(=O)(=O)N3CCCCC3)c2)c1OC returned CHX counter 13, LmPK inh 3%, Giardia FBPA inh -5%, Shiga toxin inh 61* and NS1 inh 12%.
`CCC(CC)C(=O)Nc1nnc(SCC(=O)NC2CC2)s1` gave CHX counter -2, LmPK inh -6%, Giardia FBPA inh 12%, Shiga toxin inh -12 and NS1 inh 4%.
`COc1ccc(CCNC(=O)CCNS(=O)(=O)c2cccc(Cl)c2)cc1OC` gave CHX counter -1, LmPK inh 2%, Giardia FBPA inh 1% and Shiga toxin inh -6.
`CCC(C(=O)Nc1cc(Cl)c(OC)cc1OC)c1ccccc1` (stereo unspecified) gave CHX counter -8, LmPK inh 1%, Giardia FBPA inh -2%, Shiga toxin inh 13 and NS1 inh 3%.
